Screens as filed in PubChem BioAssay.
Sampled rows, rich in hits. Any-hit rate of the full collection: about 2.2%.
HIF activator: HIF pathway transcriptional activators, primary screen, cell-based, U2OS HRE-luciferase, luminescence | activation, % at 7.5 µM (by protocol) | actives 0.32% (n = 300,000) | U2OS HRE-luciferase reporter; normalized: DMSO 0%, desferrioxamine 100%;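 active = mean activation of at least 10% of the iron chelator positive control signal, with at least half of replicates also reaching 10%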
VLA-4 inh: inhibition in human VLA-4 binding assay, primary screen, VLA-4 allosteric modulator project, MLPCN library, flow cytometry, VLA-4 expressing cells. Integrin alpha-4 (Homo sapiens), P13612. ligand binding flow cytometry. inhibition, % (about 7 µM as worked out from the volumes in the protocol). actives 0.2% (n = 330,000). AID 2557, 2010; in the data active = inhibition above about 50%
Platelet DG rel: inhibitors of platelet dense granule secretion, primary screen, cell-based, MLPCN, human platelets; human platelet-rich plasma, SFLLRN dense granule ATP release, luminescence; inhibition, %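 (compounds screened at 7.5 µM in platelet-rich plasma)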; actives 0.22% (n = 300,000); AID 1663, 2009;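 active = mean replicate score, as percent of positive control, at or above 50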
CHT block: inhibitors of human choline transporter CHT; AID 488975, 2010; actives 0.86% (n = 310,000); B-score at 10 µM; CHT-expressing cells, membrane potential dye, choline response; hits give low values;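 active = B-score over 3 SD under the library average, and starting fluorescence ratio not unusually high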;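 note: choline stimulus applied at its EC90 after an EC20 pre-addition; B-score computed on integrated fluorescence ratio after choline addition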
Target sequence (Q9GZV3 whole entry, looked up): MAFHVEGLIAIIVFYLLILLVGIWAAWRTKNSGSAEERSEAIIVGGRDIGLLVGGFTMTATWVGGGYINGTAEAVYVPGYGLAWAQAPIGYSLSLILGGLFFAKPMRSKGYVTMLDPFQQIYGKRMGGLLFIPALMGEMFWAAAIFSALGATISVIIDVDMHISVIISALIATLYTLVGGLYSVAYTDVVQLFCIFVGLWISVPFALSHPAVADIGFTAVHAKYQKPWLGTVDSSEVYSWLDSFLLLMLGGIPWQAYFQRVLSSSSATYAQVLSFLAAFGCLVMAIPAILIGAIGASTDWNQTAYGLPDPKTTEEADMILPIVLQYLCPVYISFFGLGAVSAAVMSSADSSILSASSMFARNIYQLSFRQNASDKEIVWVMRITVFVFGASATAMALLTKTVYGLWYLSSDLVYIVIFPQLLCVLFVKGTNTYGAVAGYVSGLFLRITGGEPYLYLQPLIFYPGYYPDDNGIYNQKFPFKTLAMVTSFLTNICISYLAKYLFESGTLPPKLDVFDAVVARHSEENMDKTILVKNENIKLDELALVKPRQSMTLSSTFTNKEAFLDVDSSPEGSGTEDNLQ
CHT allo act: CHT positive allosteric modulators, primary screen, cell-based, membrane potential dye, choline EC20; High affinity choline transporter 1 (Homo sapiens), Q9GZV3; CHT-expressing cells; hits give high values; LV-AA mutant CHT in HEK293 cells; B-score at 10 µM; actives 0.49% (n = 310,000);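 active = initial fluorescence not abnormally high and integrated response B-score, plate-corrected, over 3 SD above library mean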
AI-2 QS modul: Vibrio harveyi AI-2 quorum sensing modulators, primary screen, JMH597 strain, luminescence/OD600 ratio; Vibrio harveyi JMH597 AI-2 luminescence/OD600 ratio, 9 h; hits give low values; strain lacks LuxN and CqsS sensors; 0 = neutral-control median; actives 0.4% (n = 300,000); AID 2094, 2009; activity change, % at 7.5 µM; in the data active = activity change below about -75%, passing the limit was not always enough;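 note: luminescence divided by OD600 gain over 9 h not by final OD600 alone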
Active calls of the source: *.

For Cc1ccc([C@@H]2CC=C(C(=O)O)[C@H](c3ccc(Br)cc3)N2S(=O)(=O)c2ccc(C)cc2)cc1 the results were VLA-4 inh 18.
For O=C(O)c1cc(Cl)c(Cl)cc1C(=O)NCc1ccco1 the results were HIF activator 1, VLA-4 inh 4, Platelet DG rel -7, CHT block inactive and CHT allo act inactive.
For O=C1NC(=O)/C(=C/c2ccc(OS(=O)(=O)c3ccc(F)cc3F)cc2)N1 the results were HIF activator 41*, VLA-4 inh -10, Platelet DG rel 7, CHT block inactive, CHT allo act inactive and AI-2 QS modul -3.
`CN(C)CCCN1c2ccc([N+](=O)[O-])cc2CCc2cc([N+](=O)[O-])ccc21` gave HIF activator 0, VLA-4 inh -11, Platelet DG rel -1, CHT block inactive, CHT allo act inactive and AI-2 QS modul 2.
`CC(C)c1ccc(NS(=O)(=O)c2ccc3c(c2)oc(=O)n3C)cc1` gave HIF activator 1, VLA-4 inh 3, Platelet DG rel 18, CHT block inactive, CHT allo act inactive and AI-2 QS modul -94*.
`CCOC(=O)/C(=N\Nc1ccccc1Cl)N(C)C1CCCCC1` gave HIF activator 0, VLA-4 inh 0, Platelet DG rel 4, CHT block inactive, CHT allo act inactive and AI-2 QS modul 28.
`COc1ccc(C(=O)C2CCCN(Cc3cccn3-c3ccccn3)C2)c(OC)c1` (centres undefined) gave HIF activator 0, VLA-4 inh 10, Platelet DG rel 7, CHT block inactive, CHT allo act inactive and AI-2 QS modul 1.
For Cc1ccc(C(C)C)c(OCc2nc(-c3nonc3N)no2)c1 the results were HIF activator 2, VLA-4 inh 11, Platelet DG rel -8, CHT block inactive, CHT allo act inactive and AI-2 QS modul -85*.
For Cc1ccn(CC(=O)NC2CCCN(Cc3ccc(CC(C)C)cc3)C2)n1 (centres undefined) the results were HIF activator 0, VLA-4 inh 17, Platelet DG rel -3, CHT block inactive, CHT allo act inactive and AI-2 QS modul 33.
`O=C1C(=O)c2ccccc2C(O)=C1c1cccc([N+](=O)[O-])c1` gave HIF activator 23*, VLA-4 inh 8, Platelet DG rel 29, CHT block inactive, CHT allo act inactive and AI-2 QS modul 47.
For COc1ncnc2sc(-c3ccccc3)cc12 the results were HIF activator 2, VLA-4 inh 8, Platelet DG rel 61*, CHT block inactive, CHT allo act inactive and AI-2 QS modul 27.
For Cc1ccc(S(=O)(=O)N2CCCC2C(=O)O)cc1 (centres undefined) the results were HIF activator 0, VLA-4 inh 5, Platelet DG rel 83*, CHT block inactive, CHT allo act inactive and AI-2 QS modul 18.
COc1cc(-n2nc(C)c3c2OC(N)=C(C#N)C3c2ccccc2)c(Cl)c(Br)c1O (centres undefined) was read as HIF activator 0, VLA-4 inh -1, Platelet DG rel 11, CHT block -10*, CHT allo act inactive and AI-2 QS modul 24.
`CC1CC(=O)Nc2ccccc2N1C(=O)CSc1ncnc2sccc12` (centres undefined) gave VLA-4 inh 8.
CCCCC(=O)NC(c1ccccc1Cl)c1ccc2cccnc2c1O (centres undefined) was read as HIF activator 128*, VLA-4 inh 3, Platelet DG rel -4, CHT block inactive, CHT allo act inactive and AI-2 QS modul -27.
For CS(=O)(=O)N(CC(=O)Nc1ccccc1C(=O)N1CCCC1)c1ccc2c(c1)OCO2 the results were HIF activator 0, VLA-4 inh -10, Platelet DG rel -1, CHT block inactive, CHT allo act inactive and AI-2 QS modul 45.
